From the supplement of paper PMC7411054
Structures can show the parent of a compound that is named as a salt.

Legend:
Conditions in all cases: treatment time: 24 h
[1] = test system: HepG2-GM130-SQSTM1; assay: lowest phenotypically active concentration; higher = less potent
Outline: (§1)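 Fifteen reporter lines derived from A549, HepG2 and WPMY1 cells by gene editing, carrying BFP for segmentation plus GFP and RFP/FusionRed markers, were exposed to 0.3, 1, 3 or 9 µM for 24 h in four wells each and imaged live. Live-cell features from each well were normalised to solvent control wells. A well set counted as deviating when ≥3 of 4 wells lay beyond the 95th percentile of control Euclidean distances, and as reproducible when the median replicate Pearson correlation exceeded the 95th percentile of non-replicates. Phenotypic activity was assigned only when both criteria were met.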

[2] = test system: WPMY1-GM130-SQSTM1; assay: as above
Outline: as §1

[3] = test system: A549-ACTB-RAB5A; assay: phenotypically active (imaging signature differs from DMSO and reproducible) at any of 0.3-9 uM (binary (1 = active, 0 = inactive)); higher = active
Outline: as §1

[4] = test system: A549-CANX-COX4; assay: as above
Outline: as §1

[5] = test system: A549-GM130-SQSTM1; assay: as above
Outline: as §1

[6] = test system: A549-TP53BP1-CLTA; assay: as above
Outline: as §1

[7] = test system: A549-TUBA1B-RELA; assay: as above
Outline: as §1

[8] = test system: HepG2-ACTB-RAB5A; assay: as above
Outline: as §1

[9] = test system: HepG2-CANX-COX4; assay: as above
Outline: as §1

[10] = test system: HepG2-GM130-SQSTM1; assay: as above
Outline: as §1

[11] = test system: HepG2-TP53BP1-CLTA; assay: as above
Outline: as §1

[12] = test system: HepG2-TUBA1B-RELA; assay: as above
Outline: as §1

[13] = test system: WPMY1-ACTB-RAB5A; assay: as above
Outline: as §1

[14] = test system: WPMY1-CANX-COX4; assay: as above
Outline: as §1

[15] = test system: WPMY1-GM130-SQSTM1; assay: as above
Outline: as §1

[16] = test system: WPMY1-TP53BP1-CLTA; assay: as above
Outline: as §1

[17] = test system: WPMY1-TUBA1B-RELA; assay: as above
Outline: as §1

[18] = test system: WPMY1-ACTB-RAB5A; assay: lowest phenotypically active concentration; higher = less potent
Outline: as §1

CC1(C)CC(=O)c2c(S(C)(=O)=O)sc(Cl)c2C1
3 µM: lowest phenotypically active concentration [2]
inactive: phenotypically active [3] 0 | phenotypically active [4] 0 | phenotypically active [5] 0 | phenotypically active [6] 0 | phenotypically active [7] 0 | phenotypically active [8] 0 | phenotypically active [9] 0 | phenotypically active [11] 0 | phenotypically active [12] 0 | phenotypically active [13] 0 | phenotypically active [14] 0 | phenotypically active [16] 0 | phenotypically active [17] 0
1 µM: lowest phenotypically active concentration [1]
active: phenotypically active [10] 1 | phenotypically active [15] 1

O=[N+]([O-])c1cc(Cl)ccc1S(=O)(=O)c1ccccc1
3 µM: lowest phenotypically active concentration [1]
inactive: phenotypically active [3] 0 | phenotypically active [4] 0 | phenotypically active [5] 0 | phenotypically active [6] 0 | phenotypically active [7] 0 | phenotypically active [8] 0 | phenotypically active [9] 0 | phenotypically active [11] 0 | phenotypically active [12] 0 | phenotypically active [13] 0 | phenotypically active [14] 0 | phenotypically active [16] 0 | phenotypically active [17] 0
active: phenotypically active [10] 1 | phenotypically active [15] 1
9 µM: lowest phenotypically active concentration [2]

O=C1CCc2ccc(OCCCCN3CCN(c4cccc(Cl)c4Cl)CC3)cc2N1 [aripiprazole]
active: phenotypically active [15] 1
inactive: phenotypically active [3] 0 | phenotypically active [4] 0 | phenotypically active [5] 0 | phenotypically active [6] 0 | phenotypically active [7] 0 | phenotypically active [8] 0 | phenotypically active [9] 0 | phenotypically active [10] 0 | phenotypically active [11] 0 | phenotypically active [12] 0 | phenotypically active [13] 0 | phenotypically active [14] 0 | phenotypically active [16] 0 | phenotypically active [17] 0
≤ 0.3 µM: lowest phenotypically active concentration [2]

Cc1cccc(CCN2CCC(C(=O)c3ccc(NS(C)(=O)=O)cc3)CC2)n1
3 µM: lowest phenotypically active concentration [2]
inactive: phenotypically active [3] 0 | phenotypically active [4] 0 | phenotypically active [5] 0 | phenotypically active [6] 0 | phenotypically active [7] 0 | phenotypically active [8] 0 | phenotypically active [9] 0 | phenotypically active [10] 0 | phenotypically active [11] 0 | phenotypically active [12] 0 | phenotypically active [13] 0 | phenotypically active [14] 0 | phenotypically active [16] 0 | phenotypically active [17] 0
active: phenotypically active [15] 1

c1ccc(-c2cnn3cc(-c4ccc(OCCN5CCOCC5)cc4)cnc23)cc1
inactive: phenotypically active [3] 0 | phenotypically active [4] 0 | phenotypically active [5] 0 | phenotypically active [6] 0 | phenotypically active [7] 0 | phenotypically active [8] 0 | phenotypically active [9] 0 | phenotypically active [10] 0 | phenotypically active [11] 0 | phenotypically active [13] 0 | phenotypically active [14] 0 | phenotypically active [15] 0 | phenotypically active [16] 0 | phenotypically active [17] 0
active: phenotypically active [12] 1

C#CCN[C@@H]1CCc2ccccc21 [rasagiline]
9 µM: lowest phenotypically active concentration [2]
active: phenotypically active [11] 1 | phenotypically active [12] 1 | phenotypically active [15] 1 | phenotypically active [16] 1
inactive: phenotypically active [3] 0 | phenotypically active [4] 0 | phenotypically active [5] 0 | phenotypically active [6] 0 | phenotypically active [7] 0 | phenotypically active [8] 0 | phenotypically active [9] 0 | phenotypically active [10] 0 | phenotypically active [13] 0 | phenotypically active [14] 0 | phenotypically active [17] 0

NCCCCNS(=O)(=O)c1ccc2c(Cl)cccc2c1 [W-13 hydrochloride]
9 µM: lowest phenotypically active concentration [18] | lowest phenotypically active concentration [2]
inactive: phenotypically active [3] 0 | phenotypically active [4] 0 | phenotypically active [5] 0 | phenotypically active [6] 0 | phenotypically active [7] 0 | phenotypically active [8] 0 | phenotypically active [9] 0 | phenotypically active [10] 0 | phenotypically active [11] 0 | phenotypically active [12] 0 | phenotypically active [16] 0
active: phenotypically active [13] 1 | phenotypically active [14] 1 | phenotypically active [15] 1 | phenotypically active [17] 1

CN(C)CCCC1(c2ccc(F)cc2)OCc2cc(C#N)ccc21 (centres undefined) [citalopram]
inactive: phenotypically active [3] 0 | phenotypically active [4] 0 | phenotypically active [5] 0 | phenotypically active [6] 0 | phenotypically active [7] 0 | phenotypically active [8] 0 | phenotypically active [9] 0 | phenotypically active [10] 0 | phenotypically active [11] 0 | phenotypically active [12] 0 | phenotypically active [13] 0 | phenotypically active [14] 0 | phenotypically active [16] 0 | phenotypically active [17] 0
active: phenotypically active [15] 1
9 µM: lowest phenotypically active concentration [2]

CN/C(=C/[N+](=O)[O-])NCCSCc1csc(CN(C)C)n1 [nizatidine]
inactive: phenotypically active [3] 0 | phenotypically active [4] 0 | phenotypically active [5] 0 | phenotypically active [6] 0 | phenotypically active [7] 0 | phenotypically active [8] 0 | phenotypically active [9] 0 | phenotypically active [10] 0 | phenotypically active [12] 0 | phenotypically active [13] 0 | phenotypically active [14] 0 | phenotypically active [15] 0 | phenotypically active [16] 0 | phenotypically active [17] 0
active: phenotypically active [11] 1

O=c1cc(-c2ccc(O)cc2)oc2cc(O)cc(O)c12 [Apigenin]
active: phenotypically active [10] 1 | phenotypically active [11] 1 | phenotypically active [12] 1 | phenotypically active [15] 1 | phenotypically active [16] 1 | phenotypically active [17] 1
inactive: phenotypically active [3] 0 | phenotypically active [4] 0 | phenotypically active [5] 0 | phenotypically active [6] 0 | phenotypically active [7] 0 | phenotypically active [8] 0 | phenotypically active [9] 0 | phenotypically active [13] 0 | phenotypically active [14] 0
9 µM: lowest phenotypically active concentration [1] | lowest phenotypically active concentration [2]

O=C(O)/C(Cc1ccccc1[N+](=O)[O-])=N\Nc1nc(-c2ccc(Cl)c(Cl)c2)cs1
active: phenotypically active [16] 1
inactive: phenotypically active [3] 0 | phenotypically active [4] 0 | phenotypically active [5] 0 | phenotypically active [6] 0 | phenotypically active [7] 0 | phenotypically active [8] 0 | phenotypically active [9] 0 | phenotypically active [10] 0 | phenotypically active [11] 0 | phenotypically active [12] 0 | phenotypically active [13] 0 | phenotypically active [14] 0 | phenotypically active [15] 0 | phenotypically active [17] 0

CCCCc1c(O)n(-c2ccccc2)n(-c2ccccc2)c1=O [phenylbutazone]
≤ 0.3 µM: lowest phenotypically active concentration [2]
inactive: phenotypically active [3] 0 | phenotypically active [4] 0 | phenotypically active [5] 0 | phenotypically active [6] 0 | phenotypically active [7] 0 | phenotypically active [8] 0 | phenotypically active [9] 0 | phenotypically active [10] 0 | phenotypically active [11] 0 | phenotypically active [12] 0 | phenotypically active [13] 0 | phenotypically active [14] 0 | phenotypically active [16] 0 | phenotypically active [17] 0
active: phenotypically active [15] 1

O=C(O)[C@H]1O[C@@H](Oc2cc3oc(-c4ccccc4)cc(=O)c3c(O)c2O)[C@H](O)[C@@H](O)[C@@H]1O [Baicalin]
3 µM: lowest phenotypically active concentration [2]
inactive: phenotypically active [3] 0 | phenotypically active [4] 0 | phenotypically active [5] 0 | phenotypically active [6] 0 | phenotypically active [7] 0 | phenotypically active [8] 0 | phenotypically active [9] 0 | phenotypically active [10] 0 | phenotypically active [11] 0 | phenotypically active [12] 0 | phenotypically active [13] 0 | phenotypically active [14] 0 | phenotypically active [16] 0 | phenotypically active [17] 0
active: phenotypically active [15] 1
